Assay results from PubChem BioAssay AID1159580 (chemical genetic matrix, 2015).
Screen size: about 5,500 compounds; about 2,000 (36%) were called active. Roughly 18% stayed inconclusive and do not appear here. Rule as the data show it: active = normalized growth mostly below about 0.91 (no sharp cut-off); inconclusive = no clear call, values can overlap the other calls; inactive = mostly above about 0.92. The list shows a part of the results.

Experiment: chemical genetic growth profiling, strain panel (AID 1159580);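 also: tested at 20 µM; growth read once vehicle control cultures reached saturation at 30 °C; 1 = growth at the plate median or of vehicle wells; lower values mean less growth of the strain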
Conditions: S. cerevisiae deletion strains, growth OD
[1] = locus YDL101C, strain DUN1, stronger effect = lower value
[2] = locus YHR030C, strain SLT2, stronger effect = lower value

Measured: normalized growth

CC(C)(C)C1=CC(=O)C=C(C(C)(C)C)C1=O
inactive: locus YAL013W, strain DEP1, stronger effect = lower value 1.03 | locus YBR229C, strain ROT2, stronger effect = lower value 1.04 | [1] 0.997 | locus YDL134C, strain PPH21, stronger effect = lower value 1.01 | locus YDR150W, strain NUM1, stronger effect = lower value 0.979 | locus YEL061C, strain CIN8, stronger effect = lower value 1 | locus YGR078C, strain PAC10, stronger effect = lower value 1.01 | [2] 0.996 | locus YHR087W, strain rtc3, stronger effect = lower value 1 | locus YJR043C, strain POL32, stronger effect = lower value 1.02 | locus YJR075W, strain HOC1, stronger effect = lower value 1.01 | locus YLR039C, strain RIC1, stronger effect = lower value 1.03 | locus YLR058C, strain SHM2 (second series), stronger effect = lower value 1.02 | locus YLR085C, strain ARP6, stronger effect = lower value 1.05 | locus YLR262C, strain YPT6, stronger effect = lower value 1 | locus YML094W, strain GIM5, stronger effect = lower value 1.01 | locus YMR219W, strain ESC1, stronger effect = lower value 1.01 | locus YMR263W, strain SAP30, stronger effect = lower value 1.02 | locus YMR307W, strain GAS1, stronger effect = lower value 1.02 | locus YNL153C, strain GIM3, stronger effect = lower value 1.03 | locus YNL298W, strain CLA4 (second series), stronger effect = lower value 1.03 | locus YNL322C, strain KRE1, stronger effect = lower value 1 | locus YNR030W, strain Alg12, stronger effect = lower value 1.03 | locus YOL006C, strain TOP1, stronger effect = lower value 1.05 | locus YPL055C, strain LGE1, stronger effect = lower value 1.02 | locus YPL241C, strain CIN2, stronger effect = lower value 0.999 | locus YPR135W, strain CTF4, stronger effect = lower value 1.07

CN1/C(=C/C=C/c2ccc3ccccc3[n+]2C)C=Cc2ccccc21
inactive: locus YBR135W, strain CKS1, stronger effect = lower value 0.901 | locus YBR160W, strain CDC28, stronger effect = lower value 0.919 | locus YDL028C, strain MPS1, stronger effect = lower value 0.928 | locus YDL108W, strain KIN28, stronger effect = lower value 0.912 | locus YDR226W, strain ADK1, stronger effect = lower value 0.961 | locus YIL147C, strain SLN1, stronger effect = lower value 0.905 | locus YPR106W, strain ISR1, stronger effect = lower value 0.929 | locus YPR111W, strain DBF20, stronger effect = lower value 0.902
active: locus YAR019C, strain CDC15, stronger effect = lower value 0.675 | locus YBL105C, strain PKC1, stronger effect = lower value 0.837 | locus YBR136W, strain MEC1, stronger effect = lower value 0.893 | locus YDL017W, strain CDC7, stronger effect = lower value 0.903 | [1] 0.362 | locus YDL132W, strain cdc53, stronger effect = lower value 0.653 | locus YDL214C, strain PRR2, stronger effect = lower value 0.185 | locus YDR052C, strain DBF4, stronger effect = lower value 0.889 | locus YDR054C, strain cdc34, stronger effect = lower value 0.581 | locus YDR477W, strain SNF1, stronger effect = lower value 0.226 | locus YER123W, strain YCK3, stronger effect = lower value 0.204 | locus YER133W, strain GLC7, stronger effect = lower value 0.18 | locus YFL009W, strain cdc4, stronger effect = lower value 0.684 | locus YFL029C, strain CAK1, stronger effect = lower value 0.603 | locus YFR003C, strain YPI1, stronger effect = lower value 0.883 | locus YFR019W, strain FAB1, stronger effect = lower value 0.217 | locus YFR028C, strain CDC14, stronger effect = lower value 0.885 | locus YGR040W, strain KSS1, stronger effect = lower value 0.215 | locus YGR052W, strain FMP48, stronger effect = lower value 0.212 | locus YGR092W, strain DBF2, stronger effect = lower value 0.148 | [2] 0.177 | locus YHR079C, strain IRE1, stronger effect = lower value 0.182 | locus YHR082C, strain KSP1, stronger effect = lower value 0.224 | locus YHR205W, strain SCH9, stronger effect = lower value 0.132 | locus YJL095W, strain BCK1, stronger effect = lower value 0.208 | locus YJL157C, strain FAR1, stronger effect = lower value 0.174 | locus YJR016C, strain ILV3, stronger effect = lower value 0.828 | locus YJR066W, strain TOR1 (second series), stronger effect = lower value 0.196 | locus YJR066W, strain TOR1, stronger effect = lower value 0.197 | locus YKL048C, strain ELM1, stronger effect = lower value 0.291 | locus YKL067W, strain YNK1, stronger effect = lower value 0.162 | locus YKL101W, strain HSL1, stronger effect = lower value 0.199 | locus YKL193C, strain SDS22, stronger effect = lower value 0.655 | locus YKL203C, strain TOR2, stronger effect = lower value 0.209 | locus YLR113W, strain HOG1, stronger effect = lower value 0.29 | locus YLR133W, strain CKI1, stronger effect = lower value 0.341 | locus YLR403W, strain SFP1, stronger effect = lower value 0.0454 | locus YML070W, strain DAK1, stronger effect = lower value 0.209 | locus YMR001C, strain CDC5, stronger effect = lower value 0.816 | locus YMR205C, strain PFK2 (second series), stronger effect = lower value 0.325 | locus YNL006W, strain LST8, stronger effect = lower value 0.793 | locus YNL020C, strain ARK1, stronger effect = lower value 0.243 | locus YNL161W, strain CBK1, stronger effect = lower value 0.658 | locus YNL183C, strain NPR1, stronger effect = lower value 0.197 | locus YNL207W, strain RIO2, stronger effect = lower value 0.528 | locus YNL222W, strain SSU72, stronger effect = lower value 0.708 | locus YNL307C, strain MCK1 (second series), stronger effect = lower value 0.189 | locus YOL136C, strain PFK27, stronger effect = lower value 0.188 | locus YOR061W, strain CKA2, stronger effect = lower value 0.181 | locus YOR119C, strain RIO1, stronger effect = lower value 0.221 | locus YOR231W, strain MKK1, stronger effect = lower value 0.198 | locus YOR329C, strain SCD5, stronger effect = lower value 0.702 | locus YPL031C, strain PHO85, stronger effect = lower value 0.198 | locus YPL153C, strain RAD53, stronger effect = lower value 0.178 | locus YPL204W, strain HRR25, stronger effect = lower value 0.177 | locus YPL209C, strain IPL1, stronger effect = lower value 0.748 | locus YPL256C, strain CLN2, stronger effect = lower value 0.25 | locus YPR025C, strain CCL1, stronger effect = lower value 0.821 | strain NNK1, stronger effect = lower value 0.536 | strain TSCII, stronger effect = lower value 0.604
